Reference: PubChem BioAssay (NCI)
This is part of a sample that, as a whole, favours compounds with a hit. Of some 83,000 tested, about 20% had one in any assay.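 Single-dose data. Exposure time 48 hours. Values below 10 considered active.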 Activity calls are given as the source filed them.

The molecules below were run on PC-3 prostate (assay: NCI-60 one-dose screen, 48 h (100 = growth as untreated, 0 = no growth, -100 = all killed)). Conditions: 10 µM unless noted.
In the case of `C#CC(OC(=O)N(C)C)(c1ccccc1)c1ccc(F)cc1` (centres undefined), the growth is reported as 102% (inactive). In the case of `CC(C)c1ccc(C(=O)Nc2sc3c(c2C#N)CCC(=O)C3)cc1`, the growth is reported as 1.47% (active). With `c1coc2occoc=2o1` the growth was 96.8% (inactive). For `Cc1cc(SC#N)ncn1`, the growth was 107% (inactive). In the case of `Cc1ccc(NCCN2CCCCC2)c2c(=O)c3ccccc3sc12`, the growth is reported as 38.2% (inactive). `O=C(NCCCNC(=O)OCc1ccc2cccc(O)c2n1)OCc1ccc2cccc(O)c2n1` was tested, and the growth was 56.6% (inactive). With `O=[N+]([O-])c1ccc(O)c(-c2nc3ccccc3s2)c1` the growth was 70.6% (inactive). For `COc1ccc(C(=O)CSc2nccc(Nc3ccc(C(=O)O)cc3)n2)cc1`, the growth was 102% (inactive). For `C=C(C)[C@@H]1CC[C@]2(C(=O)NCCNCCNC(=O)OC(C)(C)C)CC[C@]3(C)[C@H](CC[C@@H]4[C@@]5(C)CCC(=O)C(C)(C)[C@@H]5CC[C@]43C)[C@@H]12`, the growth was 19.1% [100 µM] (inactive). For `Cc1ccc(-c2cn(C/C=C3\C=CN(S(=O)(=O)c4ccccc4)CC3)nn2)cc1`, the growth was 97.1% (inactive). For `CC1(C)CC[C@]23CC[C@]4(C)[C@H](CC[C@@H]5[C@@]6(C)C/C(=C/c7ccncc7)C(=O)C(C)(C)[C@@H]6CC[C@]54C)[C@H]2[C@H]1OC3=O`, the growth was 50.5% [100 µM] (inactive). `CCN(CC)CCCOc1ccc2c(c1)O/C(=C\c1cccc(OC)c1)C2=O` was tested, and the growth was 94.6% (inactive). In the case of `CC1Cc2c(Cl)ncnc2N(C)c2ccc(O)cc21` (centres undefined), the growth is reported as 31.4% (inactive). For `CSc1cccc([N+](=O)[O-])c1`, the growth was 96.9% (inactive).
